Compound activity deposited in PubChem BioAssay by several laboratories.
In the library only some 7.1% were active in any assay of this set; here they are far more common.
Pyk2 oligo antag – blocks oligomerization of human Pyk2 in cells | Q14289 | Q293 cells, Pyk2 FERM NanoBiT luminescence; hits give low values | z-score (the deposit names both 25 µM and 10 µM) | actives 0.83% (n = 99,000) | AID 1347419;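 active means Z-score of -3 or lower, scaled per plate to the spread of control and sample wells; inactive means z-score above -3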;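 further: negative z-score means lost luminescence so less FERM oligomerization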
Cav3 T inh – blocks human Cav3.2 T-type calcium channel | O95180 | Cav3.2-expressing cells, Fluo-4 calcium fluorescence FDSS; hits give low values | B-score at 10 µM | actives 4% (n = 100,000);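 active means single-dose well whose peak fluorescence ratio is a statistical outlier from its plate by either plate-standardised score or position-corrected B-score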
Target sequence (O95180 whole entry, looked up): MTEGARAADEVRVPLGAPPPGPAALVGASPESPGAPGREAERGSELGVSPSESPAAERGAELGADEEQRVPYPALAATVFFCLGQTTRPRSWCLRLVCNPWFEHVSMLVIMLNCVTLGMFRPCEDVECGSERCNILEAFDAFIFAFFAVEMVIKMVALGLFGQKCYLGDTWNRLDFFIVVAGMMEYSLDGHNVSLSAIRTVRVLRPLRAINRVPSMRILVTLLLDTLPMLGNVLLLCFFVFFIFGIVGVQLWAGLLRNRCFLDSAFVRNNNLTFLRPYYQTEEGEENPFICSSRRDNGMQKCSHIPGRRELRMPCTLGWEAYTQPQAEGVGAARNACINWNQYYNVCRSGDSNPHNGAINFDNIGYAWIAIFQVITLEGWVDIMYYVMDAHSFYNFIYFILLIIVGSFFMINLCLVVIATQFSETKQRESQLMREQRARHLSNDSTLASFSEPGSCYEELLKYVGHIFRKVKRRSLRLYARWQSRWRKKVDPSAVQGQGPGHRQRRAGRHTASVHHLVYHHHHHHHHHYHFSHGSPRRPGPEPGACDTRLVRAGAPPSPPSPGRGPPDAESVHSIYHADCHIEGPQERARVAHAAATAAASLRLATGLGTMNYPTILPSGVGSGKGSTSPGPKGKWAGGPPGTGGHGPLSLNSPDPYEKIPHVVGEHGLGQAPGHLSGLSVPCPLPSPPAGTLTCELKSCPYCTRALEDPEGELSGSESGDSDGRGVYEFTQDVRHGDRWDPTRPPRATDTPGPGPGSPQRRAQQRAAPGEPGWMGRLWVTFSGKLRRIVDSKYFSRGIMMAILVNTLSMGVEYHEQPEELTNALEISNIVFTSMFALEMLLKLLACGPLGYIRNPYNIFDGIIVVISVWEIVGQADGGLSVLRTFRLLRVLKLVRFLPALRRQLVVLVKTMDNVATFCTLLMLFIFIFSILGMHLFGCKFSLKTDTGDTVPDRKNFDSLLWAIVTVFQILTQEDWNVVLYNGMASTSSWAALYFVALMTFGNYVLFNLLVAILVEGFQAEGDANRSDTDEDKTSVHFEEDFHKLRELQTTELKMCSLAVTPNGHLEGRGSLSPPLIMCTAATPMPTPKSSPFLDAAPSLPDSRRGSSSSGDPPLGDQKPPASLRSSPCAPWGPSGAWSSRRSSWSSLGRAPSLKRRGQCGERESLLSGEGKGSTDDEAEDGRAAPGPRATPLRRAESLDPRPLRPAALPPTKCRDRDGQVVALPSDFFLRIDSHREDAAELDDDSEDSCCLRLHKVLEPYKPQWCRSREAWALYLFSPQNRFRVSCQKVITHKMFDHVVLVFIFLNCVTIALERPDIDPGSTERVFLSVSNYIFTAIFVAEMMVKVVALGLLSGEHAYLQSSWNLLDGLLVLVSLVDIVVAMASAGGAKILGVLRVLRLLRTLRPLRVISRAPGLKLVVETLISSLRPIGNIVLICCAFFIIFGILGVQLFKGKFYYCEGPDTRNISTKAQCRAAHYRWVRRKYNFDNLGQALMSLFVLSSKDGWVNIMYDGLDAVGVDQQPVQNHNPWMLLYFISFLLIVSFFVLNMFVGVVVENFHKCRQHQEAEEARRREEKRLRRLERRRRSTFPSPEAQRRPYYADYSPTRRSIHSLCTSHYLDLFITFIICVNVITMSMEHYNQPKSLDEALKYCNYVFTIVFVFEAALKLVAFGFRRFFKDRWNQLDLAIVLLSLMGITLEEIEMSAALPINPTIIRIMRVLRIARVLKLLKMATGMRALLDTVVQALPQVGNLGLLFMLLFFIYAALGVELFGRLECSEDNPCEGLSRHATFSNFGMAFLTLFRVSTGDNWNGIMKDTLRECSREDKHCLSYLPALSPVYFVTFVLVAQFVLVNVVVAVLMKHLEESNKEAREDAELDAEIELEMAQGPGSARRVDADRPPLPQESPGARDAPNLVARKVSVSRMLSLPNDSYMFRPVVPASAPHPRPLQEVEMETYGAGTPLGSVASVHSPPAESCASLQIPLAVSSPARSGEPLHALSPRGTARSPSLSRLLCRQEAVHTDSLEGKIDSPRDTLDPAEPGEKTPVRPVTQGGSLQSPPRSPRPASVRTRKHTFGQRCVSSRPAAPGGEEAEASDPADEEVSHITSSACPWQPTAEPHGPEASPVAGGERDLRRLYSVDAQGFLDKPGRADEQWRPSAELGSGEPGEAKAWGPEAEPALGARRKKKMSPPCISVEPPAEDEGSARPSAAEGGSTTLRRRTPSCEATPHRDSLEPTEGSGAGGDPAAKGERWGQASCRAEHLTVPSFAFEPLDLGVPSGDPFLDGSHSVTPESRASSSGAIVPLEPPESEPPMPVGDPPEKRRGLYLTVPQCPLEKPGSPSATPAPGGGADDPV
M1 antagonist – M1 muscarinic receptor (rat) antagonism; AID 628; actives 3.4% (n = 64,000); CHO-M1 cells, Fluo-4 calcium, ACh EC80 antagonist mode; hits give low values; B-score at 10 µM; P08482;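 active means calcium fluorescence response, raw or row-and-column corrected B-score, differing from the plate sample mean either way at a set confidence level, mostly lower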
M1 agonist – agonists of M1 muscarinic receptor. CHO-M1 cells, Fluo-4 calcium fluorescence, agonist mode; hits give high values. B-score at 10 µM. actives 3% (n = 64,000). AID 626;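 active means fluorescence rise, raw or as B-score row- and column-corrected plate score, outside the 99.7% band of its plate's samples, either direction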
The depositor's hits bear a star; nt = no result shown.

SMILES	Pyk2 oligo antag	Cav3 T inh	M1 antagonist	M1 agonist
CCCCCCc1cc2cc(C(N)=O)c(=N)oc2cc1O	nt	-11*	nt	nt
CC1=C(C(=O)OCC2CCCO2)C(c2ccc(C)o2)C2=C(CC(c3ccc(N(C)C)cc3)CC2=O)N1 (centres undefined)	nt	nt	-0.24	5.6*
CCc1ccc(NC(=O)N(CCCN2CCOCC2)C(C)c2cc3cccc(OC)c3o2)cc1 (centres undefined)	0.36	-4.9	-0.26	-0.36
O=[N+]([O-])c1cccc(-c2nnn(C34CC5CC(CC(C5)C3)C4)n2)c1	0.25	-0.092	nt	nt
CC(NC(=O)CC12CC3CC(CC(C3)C1)C2)C(=O)O (centres undefined)	0.32	-3.5*	0.52	0.15
COC(=O)c1ccc(CSc2nc3cc(Cl)ccc3s2)o1	1.1	-0.33	nt	nt
Cc1ccc(CC2C(=O)N(CC(=O)O)C(=O)C2C)cc1 (centres undefined)	-0.13	0.12	nt	nt
COc1ccccc1N1CCN(C(=O)C(Sc2ccccc2)c2ccccc2)CC1 (centres undefined)	-0.78	-4.6*	nt	nt
Cc1ccc(OCC(=O)N2N=C(C(F)(F)F)CC2(O)C(C)(C)C)cc1C (centres undefined)	-1.1	-7.3*	nt	nt
CCOC(=O)C1=C(C)NC(SCC(=O)Nc2nc(C)cs2)=C(C#N)C1c1cccs1 (centres undefined)	nt	-6.9*	0.036	0.014
COc1ccc(CNC(=O)CSCc2cnn(-c3ccccc3)c2-n2cccc2)cc1	-0.41	-7*	nt	nt
COc1cccc(-n2c(SCC(=O)Nc3nccs3)nnc2-c2ccoc2C)c1	-1.8	-4*	nt	nt
C(/C=C/C=C/Nc1ccccc1)=Nc1ccccc1	-0.38	-5*	nt	nt
O=c1[nH]c(=O)n(Cc2ccco2)c2c1C(C(F)(F)F)(C(F)(F)F)N=C(CCc1ccccc1)N2	-4*	-3.2	nt	nt
Cc1ccc(S(=O)(=O)Nc2nc(C)c(NC(=O)Nc3ccc(Cl)cc3Cl)s2)cc1	-0.3	-3.2	nt	nt
Cc1nc2c(C)cccc2cc1C(=O)N/N=C/c1cccnc1	1.1	nt	nt	nt
CN(C)c1ccc(/C=C/C(=O)c2cccc(Br)c2)cc1	-0.27	-7.5*	nt	nt
CCc1nc(NCc2ccc3c(c2)OCO3)c2oc3ccccc3c2n1	-0.34	-3.7*	nt	nt
Cc1ccc(S(=O)(=O)N[C@H](C(=O)OCn2nnc3ccccc3c2=O)C(C)C)cc1	0.96	-3.8*	nt	nt
O=C(CN1CCN(Cc2ccccc2)CC1)NC(=O)NCc1ccco1	-0.3	0.41	0.28	-0.004
COc1ccc(-n2nnnc2SCC(=O)N2CCOCC2)cc1	nt	-0.51	0.0055	-0.39
CCCCn1c(-c2ccncc2)nc2c1c(=O)[nH]c(=O)n2CC(C)C	-1.6	3.1*	nt	nt
Cc1ccc(CSc2nc3c(c(N(C)C)n2)CCCC3)cc1	0.28	-1.7	nt	nt
CCOC(=O)CSc1ncc(OC)c(Sc2ccc(OC)cc2)n1	-0.44	-6.6*	nt	nt
Cc1nc(COC(=O)c2ccc(S(=O)(=O)N3CCCC3)cc2)cs1	1.1	0.36	-0.79	-0.013
SMILES	Pyk2 oligo antag	Cav3 T inh	M1 antagonist	M1 agonist
CCS(=O)(=O)N1CCC(C(=O)c2ccc(Cl)cc2)CC1	-0.62	0.78	nt	nt
C=CCn1c(SCC(=O)Nc2sccc2C(N)=O)nc2ccccc2c1=O	-2.6	0.8	nt	nt
O=C(O)CC1C(=O)NCCN1Cc1ccc(F)c(F)c1 (centres undefined)	nt	0.38	1.4*	-0.27
c1ccc(Cn2ccc(-c3cnc(-c4ccccc4)s3)n2)cc1	-1.6	-0.37	nt	nt
CC1CC(C)CN(S(=O)(=O)c2ccc(C(=O)Nc3sccc3C(N)=O)cc2)C1 (centres undefined)	nt	-1.1	nt	nt
O=C(NC1CC1)C1CCN(c2ncnc3c2sc2cccc(F)c23)CC1	nt	2.5	nt	nt
Nc1ccc(-c2ccc(N)cc2C(F)(F)F)c(C(F)(F)F)c1	-3.1*	nt	-0.014	-0.14
COc1ccc(S(=O)(=O)N(CCc2ccccc2)CC(=O)NC(C)C)cc1	-0.79	0.2	nt	nt
Oc1cccc(-c2nc3c4c(ncn3n2)-c2ccccc2CC42CCCC2)c1	-3.1*	0.53	nt	nt
COc1ccc(CCNC(=O)COc2ccc(S(=O)(=O)NC3CCCCC3)cc2Cl)cc1	0.17	-2.9	nt	nt
Oc1ccc(C[C@@H]2CNC(=S)N2CCCCC2CCCCC2)cc1	nt	0.048	nt	nt
O=C(c1cn(-c2ccccc2)nc1-c1cccs1)N1CCN(c2ccccn2)CC1	-0.73	-6.2*	-0.33	0.34
